Test systems include NCI-H226 lung; NCI-H322M lung; HOP-62 NSCLC; NCI-H460 lung; HOP-92 NSCLC; NCI-H522 lung; A549/ATCC NSCLC; 786-0 renal; COLO 205 colon.
Test in all cases: NCI-60 one-dose screen, 48 h (100 = growth as untreated, 0 = no growth, -100 = all killed)
Common to all, as to conditions: 10 µM unless noted

Molecules are shown by their SMILES. Compounds without any hit were thinned out: in the full panel of roughly 83,000, 20% have a hit.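 48-hour exposure, single concentration, 96-well plates; percent growth endpoint where 0 means no net growth. Active: below 10.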 A number with no mark means an inactive call. Activity calls are given as the source filed them.

Consider `COc1cc(-c2nn(-c3ccc(Br)cc3)cc2C(=O)O)ccc1O`, for which the growth in the assay with NCI-H226 lung was 91.7%; with NCI-H322M lung, 95.3%; in the assay with HOP-62 NSCLC, 96.3%; with NCI-H460 lung, 103%; in the assay on HOP-92 NSCLC, 94.5%; with NCI-H522 lung it was 67.7%. The values for the growth in the assay with A549/ATCC NSCLC, with 786-0 renal and in the assay with COLO 205 colon were 105%, 97.6% and 109%, respectively.

For `N#Cc1nnn(-c2ccc(S(N)(=O)=O)cc2)c1NCC(=O)c1ccccc1`, the growth with NCI-H226 lung is 88.2%; with NCI-H322M lung it was 91.2%; in the assay on HOP-62 NSCLC, 91.7%; with NCI-H460 lung, 101%; in the assay on HOP-92 NSCLC, 86.6%; with NCI-H522 lung it was 83.9%. For the same compound, the growth in the assay on A549/ATCC NSCLC was 93.3%; with 786-0 renal, 102%; in the assay on COLO 205 colon it was 104%.

Turning to `COc1ccc2c(c1)O/C(=C\c1cccc(OCC(=O)Nc3nc4c(s3)CCCC4)c1)C2=O`, the growth in the assay with NCI-H226 lung is 86.9%; with NCI-H322M lung it was 95.4%; in the assay on HOP-62 NSCLC, 103%; in the assay with NCI-H460 lung, 115%; in the assay on HOP-92 NSCLC it was -23.4% (active); in the assay on NCI-H522 lung it was -91.4% (active). Moreover, the growth with A549/ATCC NSCLC is 94.6%; in the assay on 786-0 renal, 89.9%; with COLO 205 colon, 113%.

Turning to `NC(=O)c1cc(I)ccc1NC(=O)/C=C/c1ccccc1Cl`, the growth with NCI-H322M lung was 55.5%; in the assay with HOP-62 NSCLC, 83%; in the assay on NCI-H460 lung, 0.527% (active); in the assay with HOP-92 NSCLC, 48.3%; with A549/ATCC NSCLC it was 15.7%; with 786-0 renal, 48.1%. For the same compound, in the assay with COLO 205 colon, the growth was -26.7% (active).

Turning to `NC(=O)c1cc(Br)ccc1NC(=O)/C=C/c1ccccc1`, the growth in the assay on NCI-H226 lung is 66.9%; in the assay with NCI-H322M lung, 76.1%; in the assay on HOP-62 NSCLC, 99%; with NCI-H460 lung, 17.1%; in the assay on HOP-92 NSCLC it was 57%; in the assay on NCI-H522 lung it was -24.9% (active). Moreover, the growth with A549/ATCC NSCLC was 33.2%; in the assay with 786-0 renal, 65.7%; in the assay with COLO 205 colon, -4.22% (active).

Regarding `C=C(C)C1CC(O)C2(C)CCCC3C2C1CC(C)C3(C)CC/C(C)=C/C(O)C1CCC(=O)c2c(OC)cc(OC)cc21` (stereo not drawn), the growth was 71.2% in the assay with NCI-H226 lung; 78.9% with NCI-H322M lung; 46.7% with HOP-62 NSCLC; 14.7% with NCI-H460 lung; 58.5% with HOP-92 NSCLC; 53.6% with NCI-H522 lung. Also, the growth in the assay on A549/ATCC NSCLC was 30.8%; with 786-0 renal, 58%; in the assay on COLO 205 colon, 40.8%.

Take `O=C1/C(=C/N2N=C(c3ccc4ccccc4c3)CC2c2ccccc2O)SC(=S)N1c1cccnc1` (stereo not drawn): the growth in the assay with NCI-H226 lung was 31.7%; with NCI-H322M lung, 46%; with HOP-62 NSCLC, 25.2%; in the assay with NCI-H460 lung, 15.3%; in the assay with HOP-92 NSCLC it was 77%; with NCI-H522 lung, 21.1%. Moreover, the growth is 18.8% in the assay with A549/ATCC NSCLC, 14% in the assay with 786-0 renal and 27.3% in the assay with COLO 205 colon.

As for `CN1CCN(CCCOc2cccc3nc(Nc4ccc(Cl)c(F)c4)ccc23)CC1`, the growth with NCI-H226 lung is 58.1%; in the assay on NCI-H322M lung, 33.6%; with NCI-H460 lung it was 13.2%; in the assay on HOP-92 NSCLC, 30.8%; in the assay on NCI-H522 lung it was 29.8%; with A549/ATCC NSCLC, 40.1%. For the same compound, the growth in the assay on 786-0 renal is 64.1%; in the assay on COLO 205 colon, -54.7% (active).

Consider `FC(F)(F)Oc1ccc2nc3nc4ccc[nH]c4cc3c2c1`, for which the growth in the assay on NCI-H322M lung was 71.6%; in the assay on HOP-62 NSCLC, 58.4%; with NCI-H460 lung, 46.2%; with HOP-92 NSCLC, 84.7%; with NCI-H522 lung it was 75.3%; in the assay with A549/ATCC NSCLC, 64.5%. The growth in the assay on 786-0 renal was 46.4%; with COLO 205 colon it was 95.4%.

Take `CCc1nc(N)nc(N)c1C#CC(C)c1cc(-c2ccnc(C)c2)c2oc(C)nc2c1` (stereo not drawn): the growth in the assay on NCI-H226 lung was 44.7%; with NCI-H322M lung, 25.3%; with HOP-62 NSCLC it was -2.79% (active); with NCI-H460 lung it was 2.7% (active); in the assay with HOP-92 NSCLC, -0.67% (active); with NCI-H522 lung, 18.2%. For the same compound, the growth in the assay on 786-0 renal was 6.31% (active); in the assay on COLO 205 colon, 0.792% (active).

Turning to `COc1cc2nc(N3CCCC3)nc(NCCc3ccccc3)c2cc1OC`, the growth in the assay on NCI-H226 lung was 90.5%; with NCI-H322M lung it was 75.2%; in the assay with HOP-62 NSCLC, 68.5%; in the assay with NCI-H460 lung, 10.1%; with HOP-92 NSCLC, 74.6%; in the assay with NCI-H522 lung, 61.7%. For the same compound, the growth in the assay with A549/ATCC NSCLC is 18.5%; in the assay with 786-0 renal, 81.5%; in the assay on COLO 205 colon, -84.8% (active).

As to `CN1CCN(CCCOc2cccc3nc(Nc4cc(Cl)cc(Cl)c4)ccc23)CC1`, the growth with NCI-H226 lung is -10.9% (active); in the assay on NCI-H322M lung it was 3.59% (active); in the assay on HOP-62 NSCLC it was 19.8%; with NCI-H460 lung, -37% (active); with HOP-92 NSCLC it was 3.95% (active); in the assay on NCI-H522 lung, -18.3% (active). Besides, the growth in the assay on A549/ATCC NSCLC was 0.988% (active); with 786-0 renal it was 37.3%; in the assay on COLO 205 colon it was -67.4% (active).

Turning to `Cc1nn(-c2ccc(F)cc2)c2ncnc(Oc3ccc(NC(=O)Nc4ccc(Cl)c(C(F)(F)F)c4)cc3)c12`, the growth in the assay on NCI-H226 lung was 103%; with NCI-H322M lung it was 100%; in the assay on HOP-62 NSCLC, 105%; in the assay on NCI-H460 lung it was 101%; in the assay with HOP-92 NSCLC, 104%; in the assay with NCI-H522 lung, 99.7%. The growth was 96.2% with A549/ATCC NSCLC, 106% with 786-0 renal and 109% with COLO 205 colon.

`COc1ccc(-c2n[nH]nc2-c2csc3ccccc23)cc1OC`: the growth was 67.2% with NCI-H226 lung; 51.7% with NCI-H322M lung; 25.2% in the assay with HOP-62 NSCLC; 15.7% in the assay on NCI-H460 lung; 41.6% in the assay with HOP-92 NSCLC; 7.11% (active) in the assay on NCI-H522 lung. The growth in the assay with A549/ATCC NSCLC was 31.9%; with 786-0 renal, 30.7%; with COLO 205 colon it was 34.7%.

For `CSc1ccc(-c2ccccc(=O)c2O)cc1`, the growth in the assay on NCI-H226 lung is 16.1%; in the assay with NCI-H322M lung it was 19.5%; in the assay with HOP-62 NSCLC it was 3.95% (active); in the assay with NCI-H460 lung, 2.89% (active); in the assay with HOP-92 NSCLC it was 49.5%; with NCI-H522 lung, 24.1%. In addition, the growth in the assay with A549/ATCC NSCLC was 11.5%; with 786-0 renal, 8.4% (active); in the assay with COLO 205 colon it was 22.6%.

Consider `COc1ccc(-n2nc(C)c3c(Nc4ccc(NC(=O)Nc5cc(C(F)(F)F)ccc5F)cc4)ncnc32)cc1`, for which the growth with NCI-H322M lung was 11%; in the assay on HOP-62 NSCLC it was -38.6% (active); with NCI-H460 lung, 13.7%; in the assay on HOP-92 NSCLC it was 32.9%; in the assay with NCI-H522 lung, -12% (active); in the assay with A549/ATCC NSCLC, 22.9%. Also, the growth with 786-0 renal is 11.3%; in the assay with COLO 205 colon it was 15.2%.

For the origin of these results see PubChem BioAssay (NCI).
